We go through 22 compounds from PubChem BioAssay (NCATS).

The test system of one assay is TAB165. Nature of the assay: qHTS profiling for inhibitors of Plasmodium falciparum proliferation (AID 504749). Also: nearly all actives have a fitted effect of over 60% in size. Also: potency is read from the fitted curve at half-maximal effect. The note with it: P. falciparum in erythrocytes, SYBR Green DNA, 72 h; series mostly up to 28.7 µM. In outline: (§1)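 Three-day growth assay of blood-stage parasites in erythrocytes (0.3% parasitemia, 2.5% hematocrit) at 37 C, 5% CO2, quantified by SYBR Green DNA staining after overnight detergent lysis.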

A further assay concerns W2. The description is as above. The note with it: P. falciparum in erythrocytes, SYBR Green DNA, 72 h; series mostly up to 28.7 µM. The method in brief: as §1
The subject of the next assay is HACAT. Put plainly: qHTS assay to identify novel small-molecules to repurpose for Merkel cell carcinoma treatment (AID 1296009). Also: nearly all actives have a fitted effect of over 60% in size. The note with it: MCC and control cell lines, CellTiter-Glo viability, 72 h; at 44.8 µM (top of the series) unless noted. The method in brief:
(§2)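 After compound transfer in DMSO, plates were kept 72 hr at 37 degree celsius. Luminescent ATP signal from CellTiter-Glo served as viability measure, normalized against DMSO and no-cell controls.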

A further assay relates to MCC-13. Described as above. The note with it: MCC and control cell lines, CellTiter-Glo viability, 72 h; series mostly up to 46 µM. The method in brief: as §2
The subject of a further assay is MCC-26. Described as above. The conditions noted are these: MCC and control cell lines, CellTiter-Glo viability, 72 h; series mostly up to 46 µM. In outline:
as §2

The next assay concerns MKL-1. Described as above. The conditions noted are these: MCC and control cell lines, CellTiter-Glo viability, 72 h; series mostly up to 46 µM. The method in brief:
as §2

The next assay deals with MKL-2. The assay is described as above. The conditions noted are these: MCC and control cell lines, CellTiter-Glo viability, 72 h; series mostly up to 46 µM. The method in brief: as §2
In a further assay the test system is UISO. The description is as above. The note with it: MCC and control cell lines, CellTiter-Glo viability, 72 h; series mostly up to 46 µM. The method in brief:
as §2

The next assay deals with WaGa. Described as above. The note with it: MCC and control cell lines, CellTiter-Glo viability, 72 h; series mostly up to 46 µM. The method in brief:
as §2

The next assay has as its system C33A. Nature of the assay: Primary qHTS to identify gynecologic anti-cancer compounds using libraries of approved drugs and bioactive compounds (AID 1345084). Also: % is scaled to controls: 0 for no effect and ±100 for the full control effect; nearly all actives have a fitted effect of over 55% in size. The conditions noted are these: Gynecologic cancer cell panel viability, ATPlite luminescence, 48 h; series mostly up to 57.5 µM. In outline:
(§3)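 Luminescence from the ATPlite ATP-monitoring reagent indicates viable cell number; lower signal means cytotoxicity. Cells received compound 16 h after seeding and were exposed for 48 h across five concentrations.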

Another assay concerns CAOV3. The assay is described as above. The conditions noted are these: Gynecologic cancer cell panel viability, ATPlite luminescence, 48 h; series mostly up to 57.5 µM. In outline: as §3
Another assay concerns CASKI. The assay is described as above. The note with it: Gynecologic cancer cell panel viability, ATPlite luminescence, 48 h; series mostly up to 57.5 µM. The method in brief: as §3
Another assay deals with Es-2. The description is as above. The note with it: Gynecologic cancer cell panel viability, ATPlite luminescence, 48 h; series mostly up to 57.5 µM. In outline:
as §3

The subject of another assay is KB-3-1. Put plainly: Cytotoxic Profiling of Annotated Libraries Using Quantitative High-Throughput Screening (AID 1296008). Also: % is scaled to controls: 0 for no effect and ±100 for the full control effect; nearly all actives have a fitted effect of over 60% in size. The conditions noted are these: Five cell lines viability, CellTiter-Glo ATP luminescence, 48-72 h; max response: active compounds read low. In outline: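 Cytotoxicity was measured as CellTiter-Glo ATP luminescence, read after 10 min at room temperature. Compound treatment of the cells lasted 48 or 72 hr at 37 degrees Celsius in a qHTS format.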

The subject of a further assay is HEK293T. Nature of the assay: qHTS assay to identify novel small-molecules to repurpose for Merkel cell carcinoma treatment (AID 1296009). Also: nearly all actives have a fitted effect of over 60% in size. The note with it: MCC and control cell lines, CellTiter-Glo viability, 72 h; at 44.8 µM (top of the series) unless noted. In outline: as §2
The next assay has as its system NIH3T3. Described as above. The conditions noted are these: MCC and control cell lines, CellTiter-Glo viability, 72 h; at 44.8 µM (top of the series) unless noted. The method in brief: as §2

Inconclusive results are not listed. A number with no mark means an inactive call. The source made the active and inactive calls. Calls follow the shape of the dose curve; as a rule, active = well fitted curve in the direction sought with a large enough effect; inconclusive = small, poorly fitted or top-dose-only effect, or another doubt; inactive = no such curve, though single readings can be large; an effect the other way counts as inactive or inconclusive.

As to `CC(=O)Oc1ccc(C(=C2CCCCC2)c2ccc(OC(C)=O)cc2)cc1`, the Potency result with TAB165, in the assay on W2, with MCC-13, with MCC-26, with MKL-1 and in the assay on MKL-2 was “inactive” throughout. In addition, the Potency entry with UISO, with WaGa, in the assay with C33A, with CAOV3, with CASKI and with Es-2 was “inactive” in each case. In addition, the compound was classed as inactive with HACAT.

For `CNCCC=C1c2ccccc2CCc2ccccc21`, the Potency in the assay with W2 was 1.51 µM (active). Also, the max response with KB-3-1 is -9.12%.

As to `Cc1ccnc(NS(=O)(=O)c2ccc(N)cc2)n1`, the Potency result in the assay with TAB165, with W2, with MCC-13, in the assay on MCC-26, with MKL-1 and in the assay on MKL-2 was “inactive” each time. Moreover, the Potency entry in the assay with UISO, with WaGa, in the assay with C33A, in the assay on CAOV3, in the assay on CASKI and with Es-2 was “inactive” each time. Moreover, the outcome with HACAT and in the assay on HEK293T was inactive.

Regarding `O=C(O)c1cc2cc(Cc3cccnc3)ccc2o1`, the Potency result with TAB165 and in the assay on W2 was “inactive” each time. Also, the max response in the assay with KB-3-1 is 4.6%.

For `CC(Cc1cccc(C(F)(F)F)c1)NCCOC(=O)c1ccccc1` (configuration not stated), the Potency entry with TAB165, in the assay with MCC-13, in the assay on MCC-26, in the assay with MKL-1, in the assay with MKL-2 and in the assay on UISO was “inactive” in each case. Moreover, the Potency result with WaGa, in the assay on C33A, in the assay on CAOV3, in the assay on CASKI and with Es-2 was “inactive” each time. Moreover, the compound was called inactive in the assay with NIH3T3.

For `CO/N=C1\CN(c2nc3c(cc2F)c(=O)c(C(=O)O)cn3C2CC2)CC1CN` (configuration not stated), the Potency with W2 was 5.36 µM (active). In the assay on HACAT, the compound was called inactive. Further, the Potency entry with MCC-13, in the assay on MCC-26, in the assay with MKL-1, in the assay with MKL-2, in the assay on UISO and in the assay with WaGa was “inactive” in each case. The Potency entry in the assay on CAOV3, with CASKI and in the assay with Es-2 was “inactive” throughout.

Consider `COc1ccc(OC)c(C(O)CNC(=O)CN)c1` (configuration not stated), for which the compound was classed as inactive with HACAT. In addition, the Potency result in the assay on MCC-13, with MCC-26, with MKL-1, in the assay on MKL-2, in the assay on UISO and with WaGa was “inactive” each time. The Potency result in the assay with C33A, with CAOV3, in the assay on CASKI and in the assay on Es-2 was “inactive” in each case.

On to `N[C@@H](Cc1cnc[nH]1)C(=O)O`, for which the Potency result in the assay on TAB165 and in the assay with W2 was “inactive” throughout. For the same compound, the max response in the assay on KB-3-1 is 2.19%.

Consider `CC1=C(C(=O)O)N2C(=O)[C@@H](NC(=O)[C@H](N)c3ccc(O)cc3)[C@H]2SC1`, for which, in the assay with HEK293T, the result was inactive. Besides, the Potency result in the assay with MCC-13, in the assay with MCC-26, in the assay with MKL-1, with MKL-2, in the assay on UISO and in the assay on WaGa was “inactive” each time. The Potency entry in the assay on C33A, in the assay with CAOV3, with CASKI and in the assay with Es-2 was “inactive” throughout.

Regarding `NC(=O)CC[C@@H]1NC(=O)[C@H](Cc2ccccc2)NC(=O)[C@H](Cc2ccc(O)cc2)NC(=O)CCSSC[C@@H](C(=O)N2CCC[C@H]2C(=O)N[C@@H](CCCN=C(N)N)C(=O)NCC(N)=O)NC(=O)[C@H](CC(N)=O)NC1=O`, the Potency entry in the assay on MCC-13, with MCC-26, in the assay on MKL-1, in the assay on MKL-2, in the assay with UISO and with WaGa was “inactive” in each case. Further, the Potency entry with C33A, in the assay on CAOV3, in the assay with CASKI and in the assay with Es-2 was “inactive” each time. Moreover, the result in the assay on NIH3T3 was inactive.

As to `CCOC(=O)n1ccn(C)c1=S`, the Potency entry with TAB165, in the assay on W2, in the assay with MCC-13, in the assay with MCC-26, in the assay with MKL-1 and with MKL-2 was “inactive” throughout. For the same compound, the Potency entry in the assay with UISO, in the assay with WaGa, in the assay with C33A, in the assay with CAOV3, in the assay on CASKI and in the assay with Es-2 was “inactive” throughout. Moreover, the compound was called inactive in the assay on NIH3T3.

For the compound `NC(=O)c1cc[n+](CC2=C(C(=O)[O-])N3C(=O)[C@@H](NC(=O)Cc4cccs4)[C@H]3SC2)cc1`, the Potency result in the assay with MCC-13, with MCC-26, with MKL-1, in the assay with MKL-2, in the assay on UISO and in the assay with WaGa was “inactive” throughout. Besides, the Potency entry in the assay on C33A, in the assay with CAOV3, in the assay with CASKI and in the assay with Es-2 was “inactive” in each case. Besides, the result in the assay with NIH3T3 was inactive.

For the compound `CCN1CCC[C@H]1CNC(=O)c1c(OC)ccc(Br)c1OC`, the Potency entry in the assay with TAB165, with MCC-13, in the assay on MCC-26, with MKL-1, in the assay on MKL-2 and in the assay with UISO was “inactive” each time. Moreover, the Potency result with WaGa, with C33A, with CAOV3, in the assay on CASKI and in the assay on Es-2 was “inactive” throughout. In addition, in the assay with HEK293T, the call was inactive.

In the case of `NCCc1ccn[nH]1`, the Potency result in the assay on TAB165, with W2, with MCC-13, with MCC-26, in the assay with MKL-1 and with MKL-2 was “inactive” throughout. Also, the Potency entry in the assay on UISO, in the assay with WaGa, in the assay on C33A, in the assay on CAOV3, in the assay on CASKI and in the assay on Es-2 was “inactive” throughout. In addition, in the assay on HACAT, the call was inactive.

As for `CC[C@@H](CO)NCCN[C@@H](CC)CO`, the outcome in the assay with HEK293T and in the assay on NIH3T3 was inactive. Also, the Potency entry in the assay on MCC-13, in the assay with MCC-26, with MKL-1, in the assay on MKL-2, with UISO and with WaGa was “inactive” throughout. In addition, the Potency result in the assay on C33A, with CASKI and in the assay on Es-2 was “inactive” each time.

For the compound `Nc1cc(Cl)c(NC2=NCCN2)c(Cl)c1`, the Potency entry in the assay on TAB165 and in the assay with W2 was “inactive” each time. Besides, the max response in the assay with KB-3-1 was -1.36%.

As to `CCCC(=O)Nc1ccc(OCC(O)CNC(C)C)c(C(C)=O)c1` (configuration not stated), the outcome with HACAT was inactive. The Potency result in the assay with MCC-13, with MCC-26, with MKL-1, with MKL-2, in the assay on UISO and with WaGa was “inactive” in each case. Also, the Potency entry in the assay with C33A, in the assay on CASKI and in the assay with Es-2 was “inactive” throughout.

Consider `NCCCC[C@H](N[C@@H](CCc1ccccc1)C(=O)O)C(=O)N1CCC[C@H]1C(=O)O`, for which the Potency result in the assay with TAB165, in the assay with W2, in the assay on MCC-13, in the assay on MCC-26, in the assay on MKL-1 and in the assay with MKL-2 was “inactive” in each case. For the same compound, the Potency result with UISO, with WaGa, in the assay on C33A, in the assay on CAOV3, in the assay with CASKI and in the assay on Es-2 was “inactive” each time. For the same compound, in the assay on HEK293T, the compound was called inactive.

For `Cc1c(F)c(N2CCNC(C)C2)cc2c1c(=O)c(C(=O)O)cn2C1CC1` (configuration not stated), the Potency result with TAB165, in the assay on W2, with MCC-13, in the assay on MCC-26, in the assay with MKL-1 and with MKL-2 was “inactive” in each case. Further, the Potency result with UISO, in the assay with WaGa, in the assay on C33A, in the assay on CAOV3, in the assay on CASKI and in the assay on Es-2 was “inactive” in each case. Besides, the call with HEK293T was inactive.

Regarding `N[C@@H](CCC(=O)N[C@@H](CS)C(=O)NCC(=O)O)C(=O)O`, the outcome in the assay with HACAT and with NIH3T3 was “inactive [at 17.4 µM]” each time. The Potency entry in the assay on MCC-13, in the assay on MCC-26, in the assay on MKL-1, in the assay with MKL-2, in the assay on UISO and in the assay with WaGa was “inactive” each time. The Potency entry with C33A, in the assay with CAOV3, in the assay with CASKI and in the assay on Es-2 was “inactive” each time.

Consider `COC(=O)[C@H]1[C@H]2C[C@H]3c4[nH]c5ccccc5c4CCN3C[C@H]2CC[C@@H]1O`, for which, in the assay on W2, the Potency entry was “inactive”. The max response with KB-3-1 is -10.9%.

Take `Cc1cccn2c(=O)c(-c3nnn[nH]3)cnc12`: the Potency result with TAB165, in the assay with W2, with MCC-13, in the assay with MCC-26, with MKL-1 and in the assay on MKL-2 was “inactive” throughout. The Potency result with UISO, in the assay with WaGa, with C33A, with CAOV3, with CASKI and with Es-2 was “inactive” in each case. Further, the outcome in the assay on HEK293T is “inactive [at 17.4 µM]”.
